# From PubChem BioAssay (EPA / NIEHS)
# Active and inactive are the calls of the source. Rule for the calls: active = hit-call score of the fitted dose curve at least 0.9, where 1 is the maximum; inactive = score below 0.9.
# Assay: ATG_ERE_CIS: Attagene CIS-FACTORIAL HepG2 Assay for Estrogen Response Element (ERE) (AID 2282940)
# Conditions: HepG2 ERE cis-reporter, Attagene RNA transcript; actives raise or lower the signal
# Experimental: ATG_CIS is a cell-based, multiplexed-readout assay that uses HepG2, a human liver cell line, with measurements taken at 24 hours after chemical dosing in a 24-well plate.ATG_ERE_CIS is one of 52 assay component(s) measured or calculated from the ATG_CIS assay. It is designed to make measurements of mRNA induction, a form of inducible reporter, as detected with fluorescence intensity signals by Reverse transcription polymerase chain reaction (RT-PCR) and Capillary electrophoresis technology.Data from the assay component ATG_ERE_CIS was analyzed into 1 assay endpoint. This assay endpoint, ATG_ERE_CIS, was analyzed with bidirectional fitting relative to DMSO as the negative control and baseline of activity. Using a type of inducible reporter, measures of mRNA for gain or loss-of-signal activity can be used to understand the reporter gene at the transcription factor-level as they relate to the gene ESR1. Furthermore, this assay endpoint can be referred to as a primary readout, because this assay has produced multiple assay endpoints where this one serves a reporter gene function. To generalize the intended target to other relatable targets, this assay endpoint is annotated to the nuclear receptor intended target family, where the subfamily is steroidal.
# Human liver HepG2 cells are transiently transfected with multiple reporter transcription units (MRTUs) in 6-well plates using FuGene 6 reagent (Roche; 3 ml FuGene/1 mg DNA). The MRTU constructs are regulated by a cis-regulating element (promoter). […] A major difference between the CIS and TRANS system is that in CIS activities of endogenous TFs are measured, whereas the TRANS assay evaluates changes in activities of exogenous, chimeric NR-Gal4 proteins. […] At the end of 24 hour incubation, total RNA was isolated using TriZol reagent (Invitrogen). The isolated RNA is then reverse-transcribed using oligo(dT) primer and Mo-MLV reverse transcriptase (Invitrogen) with DNAse I (Ambion) treatment for 30 min. The one-tenth of the produced cDNA was amplified by PCR using Taq DNA polymerase (Invitrogen) and two reporter sequence-specific primers. The PCR products were fluorescently labeled by primer extension with 6-arboxyfluorescein (6-FAM) 5'-labeled reporter sequence-specific primer (2 min at 95 C, 20 s at 68 C and 10 min at 72 C) and these products were digested with 5U of HpaI (New England Biolabs) for 2h at 37 C. The fragments were purified using Qiaquick PCR columns (Qiagen), analyzed on an ABI 3130xL genetic analyzer (Applied Biosystems) with peak positions identified by using a set of X-rhodamine (ROX)-labeled MapMarker1000 molecular weight standards (BioVentures). The raw capillary electrophoresis data was processed using Attagraph software (Attagene).
SMILES,AC50,outcome
CC(=O)OC(c1ccccc1)C(Cl)(Cl)Cl (stereo not given),73.8 µM (active),–
NC(=S)Nc1ccccc1,39.2 µM (active),–
Fc1ccc(C2(Cn3cncn3)OC2c2ccccc2Cl)cc1 (stereo not given),–,inactive
ClC1=C(Cl)[C@]2(Cl)[C@@H]3[C@@H](Cl)[C@@H](Cl)C[C@@H]3[C@@]1(Cl)C2(Cl)Cl,–,inactive
Nc1ccc(Cl)cc1C(=O)c1ccccc1,–,inactive
Oc1ccc(-c2ccccc2)cc1,2.15 µM (active),–
Cc1ccc2ccccc2c1C,–,inactive
CCC[CH2][Sn]([Cl])([Cl])[Cl],–,inactive
C(=NC1CCCCC1)=NC1CCCCC1,–,inactive
CC(C)c1cccc(C(C)C)c1O,–,inactive
COS(=O)(=O)c1ccc(C)cc1,–,inactive
COP(=S)(OC)Oc1ccc(Sc2ccc(OP(=S)(OC)OC)cc2)cc1,–,inactive
O=Cc1cccc(Oc2ccccc2)c1,–,inactive
Cc1ccc(N)cc1Cl,–,inactive
O=[N+]([O-])c1c(Cl)c(Cl)cc(Cl)c1Cl,–,inactive
CCCCOCCOC(C)=O,–,inactive
COc1cccc(C=O)c1,–,inactive
Nc1ccc(-c2ccc(N)c(Cl)c2)cc1Cl,3.86 µM (active),–
OCc1ccco1,–,inactive
CCc1ccccc1C,–,inactive

SMILES,AC50,outcome
CC(C)C1CCC(Cc2ccc(Cl)cc2)C1(O)Cn1cncn1 (stereo not given),–,inactive
COP(=S)(OC)Oc1cc(Cl)c(Cl)cc1Cl,75.6 µM (active),–
O=[N+]([O-])c1ccc(O)c([N+](=O)[O-])c1,–,inactive
O=C(O)Cc1ccccc1,–,inactive
CCCCC(CC)CO[N+](=O)[O-] (stereo not given),–,inactive
COC(=O)c1sccc1S(=O)(=O)NC(=O)Nc1nc(C)nc(OC)n1,47.4 µM (active),–
O=C(Nc1ccc2[nH]ccc2c1)c1cc2cc(F)ccc2n1Cc1cccc(F)c1,–,inactive
CCOC(=O)Nc1cccc(OC(=O)Nc2ccccc2)c1,–,inactive
CCOC(=O)CP(=O)(OCC)OCC,–,inactive
CCCCP(CCCC)CCCC,72.5 µM (active),–
CC(=O)c1cc(C(C)(C)C)cc2c1CCC2(C)C,–,inactive
COP(=O)(OC)O/C(=C\Cl)c1cc(Cl)c(Cl)cc1Cl,4.11 µM (active),–
COc1ccc(C=O)cc1OC,15.2 µM (active),–
Cl/C=C\C[N+]12CN3CN(CN(C3)C1)C2,–,inactive
Cn1sc(Cl)cc1=O,–,inactive
CC1(C)Cc2cccc(O)c2O1,–,inactive
COC[C@H](C)N(C(=O)CCl)c1c(C)csc1C,–,inactive
C=CC(=O)N(C)C,–,inactive
CNC,–,inactive
O=C/C=C/c1ccccc1,35 µM (active),–
